# From ChEMBL document CHEMBL3988442, “University of Dundee, Small-Polar-MMV Screening Library” (2021)
# For some of these results: Potency and affinity values are given separately.
# Assays:
# Parameters in all cases: scale not given: direction of the effect not stated beside the values
# [1] = target: Protein translocase subunit SecA (Escherichia coli (strain K12)) (UniProt P10408); assay: Assay to Identify E. coli SecA ATPase Inhibitors; type: functional; conditions: 30 µM
# [2] = target: T1, Ubiquitin-activating enzyme e1, putative (Leishmania donovani (strain BPK282A1)) (UniProt E9BSI1); assay: Leishmania donovani Ubiquitin Activating Enzyme (LdE1); type: functional; conditions: 30 µM
# T1 sequence (whole entry): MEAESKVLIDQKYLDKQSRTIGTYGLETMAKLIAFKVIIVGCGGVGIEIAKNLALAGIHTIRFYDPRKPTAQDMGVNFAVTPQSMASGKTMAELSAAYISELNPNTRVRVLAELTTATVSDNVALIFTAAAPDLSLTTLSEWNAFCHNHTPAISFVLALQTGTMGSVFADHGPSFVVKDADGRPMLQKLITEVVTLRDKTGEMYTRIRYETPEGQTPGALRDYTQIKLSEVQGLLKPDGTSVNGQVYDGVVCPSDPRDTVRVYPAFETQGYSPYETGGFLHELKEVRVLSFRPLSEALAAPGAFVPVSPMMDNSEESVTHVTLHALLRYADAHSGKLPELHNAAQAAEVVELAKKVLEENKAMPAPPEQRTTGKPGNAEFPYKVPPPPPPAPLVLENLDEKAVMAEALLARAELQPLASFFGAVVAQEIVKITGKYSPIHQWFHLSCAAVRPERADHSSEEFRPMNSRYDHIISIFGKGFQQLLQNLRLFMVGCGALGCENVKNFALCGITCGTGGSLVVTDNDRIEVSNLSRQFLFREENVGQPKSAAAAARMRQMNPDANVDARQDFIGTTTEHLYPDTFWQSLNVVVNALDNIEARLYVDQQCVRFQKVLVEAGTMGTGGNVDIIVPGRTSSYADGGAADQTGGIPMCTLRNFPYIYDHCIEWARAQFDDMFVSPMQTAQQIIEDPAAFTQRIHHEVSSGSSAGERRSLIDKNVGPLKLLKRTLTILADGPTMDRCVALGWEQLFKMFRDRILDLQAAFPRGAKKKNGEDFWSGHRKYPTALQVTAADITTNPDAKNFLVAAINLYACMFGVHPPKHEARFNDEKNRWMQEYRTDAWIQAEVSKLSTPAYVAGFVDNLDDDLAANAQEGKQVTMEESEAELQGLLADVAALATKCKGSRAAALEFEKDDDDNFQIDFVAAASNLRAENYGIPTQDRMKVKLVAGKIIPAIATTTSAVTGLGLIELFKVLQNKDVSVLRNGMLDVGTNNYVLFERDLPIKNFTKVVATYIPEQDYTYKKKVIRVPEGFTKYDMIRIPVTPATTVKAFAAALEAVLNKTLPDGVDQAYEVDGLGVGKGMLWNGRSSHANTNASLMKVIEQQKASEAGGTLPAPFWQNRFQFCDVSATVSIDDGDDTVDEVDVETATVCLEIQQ
# [3] = target: AMP-activated protein kinase, AMPK (Homo sapiens) (UniProt P54646+O43741+P54619+Q9UGJ0+Q9Y478+Q13131+Q9UGI9); assay: AMP-dependent Kinase enzyme assay. An in vitro enzyme assay that detects ADP turnover that is directly proportional to AMPK activity. This uses naive AMPK that is activated during the assay with MK-8722; type: functional; conditions: 30 µM
# [4] = target: Sialic acid-binding Ig-like lectin 9 (Homo sapiens) (UniProt Q9Y336); assay: Hs-Siglec9 ALPHAscreen SOP 20170721; conditions: 10 µM
# Trypanosoma cruzi = assay: Trypanosoma cruzi phosphomannomutase and mannose-1-phosphate guanylyltransferase assay; type: functional; conditions: 10 µM
# [5] = target: T2, Arginase-2, mitochondrial (Homo sapiens) (UniProt P78540); assay: in vitro enzyme assay to detect the production of urea directly proportional to the activity of Arginase II; type: functional; conditions: 33.3 µM; further: in the data most compounds retested in dose-response had high values
# T2 sequence (whole entry): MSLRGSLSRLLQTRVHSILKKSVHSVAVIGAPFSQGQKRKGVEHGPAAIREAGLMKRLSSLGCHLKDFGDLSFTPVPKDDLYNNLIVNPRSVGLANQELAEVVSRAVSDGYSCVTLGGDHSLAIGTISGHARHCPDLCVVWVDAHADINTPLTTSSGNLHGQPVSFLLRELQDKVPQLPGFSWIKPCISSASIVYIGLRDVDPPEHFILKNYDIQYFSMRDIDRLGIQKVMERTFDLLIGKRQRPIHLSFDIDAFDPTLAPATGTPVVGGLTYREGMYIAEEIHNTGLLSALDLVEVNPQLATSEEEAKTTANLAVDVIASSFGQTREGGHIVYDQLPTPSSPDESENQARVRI
# [6] = target: T3, Proteasome subunit beta (Trypanosoma cruzi) (UniProt O96673); assay: Trypanosoma cruzi proteasome chymotrypsin-like activity (TcProtChymo) assay.; further: in the data most compounds retested in dose-response had high values; type: functional; conditions: 9.37 µM
# T3 sequence (whole entry): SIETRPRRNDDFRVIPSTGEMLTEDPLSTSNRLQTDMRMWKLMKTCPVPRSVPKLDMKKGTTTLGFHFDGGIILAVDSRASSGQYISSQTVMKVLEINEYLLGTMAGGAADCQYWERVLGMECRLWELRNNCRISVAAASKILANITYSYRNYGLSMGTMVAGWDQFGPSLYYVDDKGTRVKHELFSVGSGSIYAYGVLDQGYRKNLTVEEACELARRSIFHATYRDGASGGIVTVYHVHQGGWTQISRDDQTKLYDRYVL
# Homo sapiens = organism: Homo sapiens; assay: To identify inhibition of the IFN signalling (Jak-Stat) pathway via expression of an eGFP reporter gene under the control of an IFN-stimulated response element (ISRE) containing MxA promoter.; type: functional; conditions: 30 µM
# [7] = target: T4, Tyrosyl-tRNA synthetase, putative (Trypanosoma cruzi (strain CL Brener)) (UniProt Q4DSP6); assay: Trypanosoma cruzi tyrosyl tRNA synthetase (TcYRS) _High Tyrosine SOP; type: functional; conditions: 30 µM; further: in the data most compounds retested in dose-response had high values
# T4 sequence (whole entry): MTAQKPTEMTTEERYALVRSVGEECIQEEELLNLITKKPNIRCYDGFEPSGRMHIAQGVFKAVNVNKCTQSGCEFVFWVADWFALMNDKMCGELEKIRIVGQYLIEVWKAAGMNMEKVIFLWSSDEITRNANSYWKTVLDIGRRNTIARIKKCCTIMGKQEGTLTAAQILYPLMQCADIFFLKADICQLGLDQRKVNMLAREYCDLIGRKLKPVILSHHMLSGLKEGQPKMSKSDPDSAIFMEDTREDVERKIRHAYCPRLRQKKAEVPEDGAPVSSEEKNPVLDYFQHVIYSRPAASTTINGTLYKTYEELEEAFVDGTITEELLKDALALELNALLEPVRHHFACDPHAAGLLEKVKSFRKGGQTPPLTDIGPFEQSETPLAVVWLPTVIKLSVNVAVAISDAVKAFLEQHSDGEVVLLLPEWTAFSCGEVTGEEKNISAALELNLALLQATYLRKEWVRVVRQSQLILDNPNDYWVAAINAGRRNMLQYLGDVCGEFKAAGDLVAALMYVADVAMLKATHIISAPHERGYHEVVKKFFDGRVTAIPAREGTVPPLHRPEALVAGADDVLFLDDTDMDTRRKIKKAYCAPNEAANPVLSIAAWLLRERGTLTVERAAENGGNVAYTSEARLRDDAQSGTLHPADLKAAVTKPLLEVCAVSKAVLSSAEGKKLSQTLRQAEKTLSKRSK
# [8] = target: T4, Tyrosyl-tRNA synthetase, putative (Trypanosoma cruzi (strain CL Brener)); assay: Trypanosoma cruzi tyrosyl tRNA synthetase (TcYRS) SOP; type: functional; conditions: 30 µM
# [9] = target: Chromo domain-containing protein 1 (Saccharomyces cerevisiae (strain ATCC 204508 / S288c) (Baker's yeast)) (UniProt P32657); assay: ScCHD-1 Enzyme Inhibition Assay; type: functional; conditions: 30 µM; further: in the data most compounds retested in dose-response had high values
# Chromo domain-containing protein 1 (Saccharomyces cerevisiae (strain ATCC 204508 / S288c) (Baker's yeast)), sequence (P32657 whole entry, the tested form may be a part): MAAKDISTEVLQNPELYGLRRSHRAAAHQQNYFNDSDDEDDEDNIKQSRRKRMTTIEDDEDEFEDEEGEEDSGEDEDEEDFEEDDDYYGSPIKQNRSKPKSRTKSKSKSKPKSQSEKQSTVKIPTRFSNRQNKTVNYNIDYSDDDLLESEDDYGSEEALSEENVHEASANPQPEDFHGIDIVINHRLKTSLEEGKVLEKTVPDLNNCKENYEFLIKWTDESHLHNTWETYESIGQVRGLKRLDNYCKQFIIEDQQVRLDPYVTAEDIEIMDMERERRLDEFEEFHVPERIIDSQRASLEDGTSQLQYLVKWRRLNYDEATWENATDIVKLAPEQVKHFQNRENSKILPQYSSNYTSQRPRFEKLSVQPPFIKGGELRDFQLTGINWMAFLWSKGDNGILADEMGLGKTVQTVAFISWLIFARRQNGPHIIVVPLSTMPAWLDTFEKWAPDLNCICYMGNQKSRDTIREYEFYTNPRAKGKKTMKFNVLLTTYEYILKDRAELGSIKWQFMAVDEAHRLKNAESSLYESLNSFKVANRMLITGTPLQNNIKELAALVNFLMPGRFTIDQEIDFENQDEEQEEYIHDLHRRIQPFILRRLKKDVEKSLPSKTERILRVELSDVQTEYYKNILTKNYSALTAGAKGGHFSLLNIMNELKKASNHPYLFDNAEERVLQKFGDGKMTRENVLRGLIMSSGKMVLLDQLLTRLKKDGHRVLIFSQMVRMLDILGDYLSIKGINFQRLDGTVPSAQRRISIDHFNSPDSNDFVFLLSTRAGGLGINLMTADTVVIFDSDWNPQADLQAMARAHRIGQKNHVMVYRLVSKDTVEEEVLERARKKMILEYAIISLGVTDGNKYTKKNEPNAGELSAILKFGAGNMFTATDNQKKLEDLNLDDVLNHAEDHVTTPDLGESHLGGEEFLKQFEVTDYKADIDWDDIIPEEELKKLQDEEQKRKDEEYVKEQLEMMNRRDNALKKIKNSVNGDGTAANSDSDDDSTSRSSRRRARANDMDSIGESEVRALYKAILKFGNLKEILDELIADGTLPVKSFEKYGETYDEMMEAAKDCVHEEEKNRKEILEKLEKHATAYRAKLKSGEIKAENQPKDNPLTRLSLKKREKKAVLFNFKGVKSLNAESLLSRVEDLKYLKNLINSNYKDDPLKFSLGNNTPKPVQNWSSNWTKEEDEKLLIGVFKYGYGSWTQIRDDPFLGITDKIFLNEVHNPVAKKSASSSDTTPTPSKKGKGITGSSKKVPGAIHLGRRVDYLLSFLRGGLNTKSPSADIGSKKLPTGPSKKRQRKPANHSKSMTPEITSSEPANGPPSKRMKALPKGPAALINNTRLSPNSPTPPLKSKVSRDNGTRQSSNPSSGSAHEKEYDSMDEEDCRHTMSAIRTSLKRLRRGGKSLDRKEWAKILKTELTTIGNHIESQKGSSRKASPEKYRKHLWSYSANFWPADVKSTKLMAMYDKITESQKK
# Sialic acid-binding Ig-like lectin 9 (Homo sapiens), sequence (Q9Y336 whole entry): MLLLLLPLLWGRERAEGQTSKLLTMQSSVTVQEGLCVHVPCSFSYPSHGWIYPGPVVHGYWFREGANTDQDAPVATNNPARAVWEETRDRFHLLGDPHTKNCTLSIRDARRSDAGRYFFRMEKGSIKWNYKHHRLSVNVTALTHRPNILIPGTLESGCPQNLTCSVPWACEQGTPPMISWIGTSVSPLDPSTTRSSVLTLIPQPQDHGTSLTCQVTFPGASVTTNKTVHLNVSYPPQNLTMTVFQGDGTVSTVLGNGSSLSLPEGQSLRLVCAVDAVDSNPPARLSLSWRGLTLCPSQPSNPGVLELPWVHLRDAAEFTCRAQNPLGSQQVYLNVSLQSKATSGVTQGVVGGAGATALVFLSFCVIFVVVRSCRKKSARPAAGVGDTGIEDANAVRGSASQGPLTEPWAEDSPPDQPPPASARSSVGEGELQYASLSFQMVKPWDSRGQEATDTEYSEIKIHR
# Protein translocase subunit SecA (Escherichia coli (strain K12)), sequence (P10408 whole entry): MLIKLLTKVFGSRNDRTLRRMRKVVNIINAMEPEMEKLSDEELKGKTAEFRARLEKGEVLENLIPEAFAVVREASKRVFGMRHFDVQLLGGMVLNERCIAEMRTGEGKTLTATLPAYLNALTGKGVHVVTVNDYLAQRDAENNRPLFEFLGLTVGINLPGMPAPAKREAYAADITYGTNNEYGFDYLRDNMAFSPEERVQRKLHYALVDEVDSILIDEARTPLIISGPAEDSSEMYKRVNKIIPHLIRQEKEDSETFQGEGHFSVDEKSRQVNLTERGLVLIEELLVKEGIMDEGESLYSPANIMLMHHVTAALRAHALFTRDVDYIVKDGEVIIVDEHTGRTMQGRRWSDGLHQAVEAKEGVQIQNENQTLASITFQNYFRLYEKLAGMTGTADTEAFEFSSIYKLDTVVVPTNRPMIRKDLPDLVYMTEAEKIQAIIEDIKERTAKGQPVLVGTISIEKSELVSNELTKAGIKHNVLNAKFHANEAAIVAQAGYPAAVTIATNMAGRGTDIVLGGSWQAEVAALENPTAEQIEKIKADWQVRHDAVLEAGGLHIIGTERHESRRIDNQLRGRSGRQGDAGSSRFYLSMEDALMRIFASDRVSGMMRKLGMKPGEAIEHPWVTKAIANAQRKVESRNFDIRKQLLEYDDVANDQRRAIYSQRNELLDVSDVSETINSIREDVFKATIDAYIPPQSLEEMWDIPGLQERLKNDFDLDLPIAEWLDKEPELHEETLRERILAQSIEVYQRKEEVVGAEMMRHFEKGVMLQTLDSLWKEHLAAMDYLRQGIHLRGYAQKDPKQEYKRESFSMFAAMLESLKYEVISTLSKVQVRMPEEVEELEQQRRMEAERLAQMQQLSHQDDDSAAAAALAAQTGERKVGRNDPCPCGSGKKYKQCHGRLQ
Compound,Percent Effect [1] [%],Percent Effect [2] [%],Percent Effect [3] [%],Percent Effect [4] [%],Percent Effect (Trypanosoma cruzi) [%],Percent Effect [5] [%],Percent Effect [6] [%],Percent Effect (Homo sapiens) [%],Percent Effect [7] [%],Percent Effect [8] [%],Percent Effect [9] [%]
COC1CCCN(C(=O)Nc2nc(C)n(C)n2)C1 (stereo unspecified),-4.33,8,-6.08,5.49,1.27,1.56,11.2,14.3,6.01,6.17,-6.37
CCOC(=O)CN1CCC(C(=O)c2cc(F)ccc2F)CC1,-9.27,-5.26,-10.9,11.4,12.4,-1.53,4.01,2.26,5.39,7.32,-11.5
CC(=O)NC1CCCN(C(=O)c2ccc(Br)cc2O)C1 (stereo unspecified),-4.72,8.11,-9.01,7.98,-2.92,1.6,5.95,3.4,6.4,16.1,-2.5
Cc1nc(C)n(C2CCCN(C(=O)Cc3cccnc3)C2)n1 (stereo unspecified),-6.21,5.41,2.37,-1.07,0.586,2.5,6.17,-10.7,5.94,11,-2.33
Cc1cnn(CC2CCCN2C(=O)c2cccc(CC#N)c2)c1 (stereo unspecified),-3.75,2.53,0.139,-0.305,8.03,0,-0.0819,-5.56,0.493,1.27,-2.19
Cc1ccc(C2COCCN2C(=O)c2ccc(N(C)C)cc2)o1 (stereo unspecified),-1.88,10.7,-8.36,13.4,3.02,13.5,15.9,19.2,2.73,18.5,-4.41
CC(C)c1noc(CCCC(=O)N2CCC(Cc3cccnc3)CC2)n1,1.54,-2.53,1.06,8.41,-6.14,4.18,-2.05,16.4,0.493,-3.8,-3.44
CCOc1ncccc1NC(=O)NCC(O)c1ccccc1OC (stereo unspecified),-2.5,22.8,4.8,-4.05,4.06,4.94,9.75,23.4,3.45,21.5,-7.12
COc1cccc(C(=O)N2CCCCC2CNC(N)=O)c1 (stereo unspecified),-9.94,5.26,4.5,4.83,-4.58,-3.6,0.0846,1.79,3.45,6.17,0.323
COCCN1CCN(Cc2noc(C3CC3)n2)CC1C (stereo unspecified),0.0669,22.8,-4.5,-13.4,-3.87,1.14,10.7,-0.744,1.48,11.4,-3.63
c1ccc2oc(N3CCCCC3Cn3cncn3)nc2c1 (stereo unspecified),-9.23,18.9,-13.5,28.6,11.4,-2.4,2.69,1.84,7.92,25.6,-5.86
